Inhibition data for 17 molecules are collected here from ChEMBL document CHEMBL1961873, “Compounds: GSK PKIS; Assays: Nanosyn kinase panel” (2012).

Assay [1] addresses CDK3/Cyclin E (Homo sapiens) (UniProt P24864+Q00526). Particulars: at 1 µM.
Assay [2] concerns the target Cyclin-dependent kinase 4 (Homo sapiens) (UniProt P11802). Particulars: at 0.1 µM.
For assay [3] the target is unchanged. Particulars: at 1 µM.
Assay [4] has as its target Cyclin-dependent kinase 5 (Homo sapiens) (UniProt Q00535). Particulars: at 0.1 µM.
Assay [5] has the same target. Particulars: at 1 µM.
Assay [6] addresses Cyclin-dependent kinase 6 (Homo sapiens) (UniProt Q00534). Particulars: at 0.1 µM.
Assay [7] shares this target. As to conditions: at 1 µM.
Assay [8] deals with Dual specificity protein kinase CLK2 (Homo sapiens) (UniProt P49760). As to conditions: at 0.1 µM.
Dual specificity protein kinase CLK2 (Homo sapiens), sequence (P49760 whole entry, looked up): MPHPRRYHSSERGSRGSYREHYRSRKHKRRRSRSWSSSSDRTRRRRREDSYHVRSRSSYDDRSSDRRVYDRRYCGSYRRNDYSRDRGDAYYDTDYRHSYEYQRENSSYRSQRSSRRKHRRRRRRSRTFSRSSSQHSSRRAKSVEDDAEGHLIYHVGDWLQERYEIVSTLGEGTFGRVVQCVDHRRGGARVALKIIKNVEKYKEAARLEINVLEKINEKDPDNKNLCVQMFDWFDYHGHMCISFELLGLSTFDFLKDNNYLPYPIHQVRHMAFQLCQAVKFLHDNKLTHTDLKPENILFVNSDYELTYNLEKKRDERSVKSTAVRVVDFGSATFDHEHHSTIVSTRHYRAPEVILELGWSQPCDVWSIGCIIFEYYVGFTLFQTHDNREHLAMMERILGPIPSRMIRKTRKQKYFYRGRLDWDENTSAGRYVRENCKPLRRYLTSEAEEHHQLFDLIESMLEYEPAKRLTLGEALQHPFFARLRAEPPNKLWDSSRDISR
Assay [9] shares this target. As to conditions: at 1 µM.
Assay [10] addresses Dual specificity protein kinase CLK3 (Homo sapiens) (UniProt P49761). As to conditions: at 0.1 µM.

Broadly, the inhibition is the drop in the measured response relative to a control, in per cent.

Cyclin-dependent kinase 6 (Homo sapiens), sequence (Q00534 whole entry): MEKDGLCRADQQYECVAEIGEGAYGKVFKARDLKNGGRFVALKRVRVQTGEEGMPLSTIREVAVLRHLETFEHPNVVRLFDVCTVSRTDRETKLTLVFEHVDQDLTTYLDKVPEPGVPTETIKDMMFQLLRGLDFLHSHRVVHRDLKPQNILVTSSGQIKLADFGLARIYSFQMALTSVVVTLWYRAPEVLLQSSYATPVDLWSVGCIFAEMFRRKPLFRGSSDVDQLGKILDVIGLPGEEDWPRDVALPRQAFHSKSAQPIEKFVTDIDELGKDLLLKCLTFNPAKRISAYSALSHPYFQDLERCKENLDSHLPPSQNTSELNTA
Dual specificity protein kinase CLK3 (Homo sapiens), sequence (P49761 whole entry, looked up): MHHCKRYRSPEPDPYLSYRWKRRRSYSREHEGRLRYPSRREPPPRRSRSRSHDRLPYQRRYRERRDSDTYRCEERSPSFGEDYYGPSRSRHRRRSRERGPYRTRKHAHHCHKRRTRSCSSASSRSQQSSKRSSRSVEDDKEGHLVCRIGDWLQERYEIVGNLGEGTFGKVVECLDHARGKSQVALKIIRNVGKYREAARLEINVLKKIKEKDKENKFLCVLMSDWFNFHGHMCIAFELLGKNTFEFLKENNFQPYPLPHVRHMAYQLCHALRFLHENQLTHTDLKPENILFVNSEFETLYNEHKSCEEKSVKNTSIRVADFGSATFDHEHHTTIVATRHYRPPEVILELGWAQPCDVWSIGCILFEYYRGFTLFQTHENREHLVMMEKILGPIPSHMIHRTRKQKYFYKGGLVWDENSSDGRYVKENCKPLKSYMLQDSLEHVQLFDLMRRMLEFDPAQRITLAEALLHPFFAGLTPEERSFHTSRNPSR
Cyclin-dependent kinase 4 (Homo sapiens), sequence (P11802 whole entry): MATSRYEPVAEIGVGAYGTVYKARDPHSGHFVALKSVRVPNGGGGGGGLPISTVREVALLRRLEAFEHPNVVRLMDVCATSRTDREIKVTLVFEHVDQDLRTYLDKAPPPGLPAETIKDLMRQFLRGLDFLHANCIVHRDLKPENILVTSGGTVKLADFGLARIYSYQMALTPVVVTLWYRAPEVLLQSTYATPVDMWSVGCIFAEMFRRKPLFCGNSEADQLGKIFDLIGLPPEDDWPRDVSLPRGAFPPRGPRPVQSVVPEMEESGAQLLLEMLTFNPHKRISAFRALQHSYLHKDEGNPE
Cyclin-dependent kinase 5 (Homo sapiens), sequence (Q00535 whole entry, looked up): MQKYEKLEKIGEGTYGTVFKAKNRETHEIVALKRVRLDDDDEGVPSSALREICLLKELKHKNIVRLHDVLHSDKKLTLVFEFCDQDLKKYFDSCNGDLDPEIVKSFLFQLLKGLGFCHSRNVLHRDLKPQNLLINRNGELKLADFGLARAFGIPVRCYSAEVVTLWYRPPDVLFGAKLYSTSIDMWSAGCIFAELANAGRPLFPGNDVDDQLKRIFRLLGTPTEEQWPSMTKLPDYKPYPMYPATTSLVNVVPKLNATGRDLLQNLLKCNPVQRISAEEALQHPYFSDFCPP
CDK3/Cyclin E (Homo sapiens), sequence (P24864 whole entry, looked up): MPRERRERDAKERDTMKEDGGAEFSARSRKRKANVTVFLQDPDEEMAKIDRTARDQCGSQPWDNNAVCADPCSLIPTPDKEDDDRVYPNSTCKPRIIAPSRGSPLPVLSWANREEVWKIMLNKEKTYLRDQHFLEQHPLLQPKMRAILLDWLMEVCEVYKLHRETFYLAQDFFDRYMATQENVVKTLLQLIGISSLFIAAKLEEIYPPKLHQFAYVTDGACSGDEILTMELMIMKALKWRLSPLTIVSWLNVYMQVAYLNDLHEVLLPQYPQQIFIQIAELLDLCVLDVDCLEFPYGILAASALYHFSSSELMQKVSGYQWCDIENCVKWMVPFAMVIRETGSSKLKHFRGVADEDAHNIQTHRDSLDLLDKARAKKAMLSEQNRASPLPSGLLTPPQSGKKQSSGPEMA
CDK3/Cyclin E (Homo sapiens), sequence (Q00526 whole entry, looked up): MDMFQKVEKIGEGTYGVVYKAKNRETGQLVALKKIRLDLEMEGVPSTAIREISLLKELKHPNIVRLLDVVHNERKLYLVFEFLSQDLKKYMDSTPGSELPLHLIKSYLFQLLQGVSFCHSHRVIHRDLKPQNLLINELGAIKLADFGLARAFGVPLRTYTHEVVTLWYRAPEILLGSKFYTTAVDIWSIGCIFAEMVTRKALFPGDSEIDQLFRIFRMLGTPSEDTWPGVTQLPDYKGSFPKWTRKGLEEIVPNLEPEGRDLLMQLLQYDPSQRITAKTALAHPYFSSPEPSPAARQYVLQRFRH

In the case of `[O-][S+]1CCN(Cc2ccc(-c3ccc4ncnc(Nc5ccc(OCc6ccccc6)c(F)c5)c4c3)o2)CC1`, the inhibition is -0.37% in assay [1]; 1.78% in assay [2]; 2.34% in [3]; 0.47% in assay [4]; 0.42% in [5]; -2.8% in assay [6]. The inhibition was -0.74% in assay [7], 1.05% in assay [8], 0.69% in [9] and 0.9% in assay [10].
For `NS(=O)(=O)c1ccc(N/N=C2\C(=O)Nc3ccc(C(=O)NCCc4c[nH]cn4)cc32)cc1`, the inhibition is 81.3% in assay [1]; 14.4% in assay [2]; 56.4% in [3]; 48.3% in assay [4]; 84.4% in assay [5]; 14.9% in assay [6]. The inhibition in [7] worked out at 55.9%; in [8], 46.5%; in [9] it was 91.9%; in assay [10], 4.48%.
Regarding `CC1=C(C(=O)Nc2ccc3[nH]ncc3c2)C(c2ccc3ccccc3c2)CC(=O)N1` (configuration not stated), the inhibition in assay [1] was 2.9%; in assay [2], 2.41%; in [3], 2.46%; in assay [4], 1.12%; in assay [5] it was 3.42%; in assay [6], 3.45%. Besides, the inhibition in [7] was 4.44%; in [8] it was 1.34%; in [9], 2.42%; in assay [10], 2.41%.
On to `Nc1nc(-c2ccc3c(c2)C(=Cc2cc(Br)c(O)c(Br)c2)C(=O)N3)cs1`, for which the inhibition is -0.65% in assay [1]; -0.86% in [2]; 2.39% in assay [3]; 1.35% in assay [4]; 2.98% in assay [5]; -5% in [6]. Besides, the inhibition in assay [7] is -0.79%; in assay [8], 1.02%; in assay [9] it was 2.39%; in assay [10], 0.15%.
For `COc1cc2ncn(-c3cc(OCc4ccccc4Cl)c(C(N)=O)s3)c2cc1OC`, the inhibition in assay [1] is -0.63%; in assay [2], 2.27%; in [3], 5.4%; in [4] it was 1.51%; in [5], 4.46%; in [6], -4.1%. Also, the inhibition in [7] is 0.43%; in [8], 1.87%; in assay [9] it was 3.23%; in assay [10], 1.33%.
On to `COC(=O)Nc1nc2cc(Oc3cccc(NC(=O)Nc4cc(C(F)(F)F)ccc4F)c3)ccc2[nH]1`, for which the inhibition is -1.48% in assay [1]; 1.83% in [2]; 2.11% in assay [3]; 0.65% in assay [4]; 1.39% in [5]; -5.71% in assay [6]. Further, the inhibition in [7] is 1.18%; in assay [8] it was -0.8%; in [9], 1.04%; in assay [10], -0.93%.
For the molecule `COc1ccc2cc(-c3c(-c4ccncc4)nc(-c4ccc([S+](C)[O-])cc4)n3C)ccc2c1` (configuration not stated), the inhibition was -0.42% in assay [1]; 2.74% in assay [2]; 2.79% in assay [3]; 0.96% in assay [4]; 1.53% in assay [5]; -3.35% in assay [6]. The inhibition in [7] was -1.41%; in assay [8] it was 0.22%; in assay [9] it was 1.33%; in assay [10], 0.91%.
For `CN1CCC(C(=O)Nc2n[nH]c3nnc(-c4ccccc4)cc23)CC1`, the inhibition was determined as 5.97% in assay [1]; 8.86% in assay [2]; 29.4% in [3]; 1.11% in [4]; 3.61% in assay [5]; 7.11% in assay [6]. Further, the inhibition in assay [7] turned out to be 21.4%; in assay [8], 1.34%; in assay [9], 2.3%; in [10], 1.91%.
Turning to `CC(=O)Nc1cccc(C#Cc2cncnc2Nc2ccc(OCc3cccc(F)c3)c(Cl)c2)n1`, the inhibition in [1] was -0.89%; in assay [2] it was -1.95%; in [3] it was -1.42%; in assay [4], 0.24%; in assay [5], 1.19%; in assay [6] it was -1.85%. Moreover, the inhibition was 0.62% in assay [8], 0.84% in assay [9] and -0.78% in assay [10].
As to `O=C1Nc2ccc(C(=O)c3ccco3)cc2C1=Cc1cc(Cl)c(O)c(Cl)c1`, the inhibition in assay [1] is -0.28%; in assay [2] it was 3.32%; in assay [3], 7.07%; in assay [4], 1.97%; in assay [5], 6.39%; in assay [6] it was 3.35%. Besides, the inhibition in [7] came out at 7.37%; in assay [8], 64.6%; in assay [9], 95.7%; in assay [10], 22.3%.
As to `O=C1NC(=O)C(c2ccc(Cl)cc2)=C1Nc1ccc(Cl)c(C(=O)O)c1`, the inhibition in assay [1] is 1.13%; in [2] it was 0.08%; in [3], -0.02%; in assay [4], 0.36%; in assay [5], 1.75%; in [6] it was 4.89%. Further, the inhibition in assay [7] is 5.18%; in [8] it was -0.15%; in assay [9] it was 1.55%; in [10] it was 1.39%.
On to `CCn1c(-c2nonc2N)nc2cncc(C(=O)N3CCNCC3)c21`, for which the inhibition is 0.54% in [1]; 2.78% in assay [2]; 3.57% in assay [3]; 0.79% in assay [4]; 1.06% in assay [5]; -0.98% in [6]. In addition, the inhibition was determined as 3.06% in [7], 2.04% in [8], 5.8% in assay [9] and 2.42% in assay [10].
As for `CS(=O)(=O)CCNCc1nc(-c2ccc3ncnc(Nc4ccc(F)c(Cl)c4)c3c2)cs1`, the inhibition in assay [1] is -2.13%; in assay [2] it was 0.51%; in [3], 0.73%; in assay [4], 0.12%; in [5], 0.38%; in assay [6], 6.34%. Further, the inhibition is -1.47% in assay [7], 0.29% in assay [8], 2.89% in [9] and -0.05% in [10].
For the molecule `O=C(Nc1n[nH]c2nc(-c3ccco3)c(Br)cc12)C1CC1`, the inhibition in assay [1] was 2.69%; in assay [2] it was 2.78%; in assay [3] it was 8.19%; in assay [4], 0.87%; in [5] it was 3.63%; in assay [6] it was -1.81%. For the same molecule, the inhibition amounted to 12.9% in assay [7], 1.95% in assay [8], 2.79% in [9] and 0.97% in assay [10].
In the case of `Cc1nn(C)c2cc(N(C)c3ccnc(Nc4cccc(S(N)(=O)=O)c4)n3)ccc12`, the inhibition in assay [1] is -0.68%; in assay [2], 1.72%; in assay [3], 4.46%; in assay [4], 0.41%; in assay [5], 2.78%; in assay [7] it was -0.34%. Moreover, the inhibition in [8] was 0.73%; in assay [9] it was 0.86%; in [10], 1.2%.
With `N#Cc1c(NC(=O)c2cccc3ccccc23)sc2c1CCCC2`, the inhibition was -0.77% in assay [1]; 3.82% in [2]; 6.92% in assay [3]; 1.3% in assay [4]; 5.67% in assay [5]; 4.55% in assay [7]. Besides, the inhibition in assay [8] worked out at 1.29%; in [9] it was 0.3%; in assay [10] it was 0.63%.
Turning to `Nc1ncnc2occ(-c3ccc(NC(=O)Nc4cc(C(F)(F)F)cc(C(F)(F)F)c4)cc3)c12`, the inhibition in assay [1] was 7.22%; in assay [2], 1.55%; in assay [3], 2.23%; in assay [4] it was 0.25%; in [5], 1.52%; in assay [6] it was -0.28%. The inhibition came out at 3.73% in assay [7], 0.31% in assay [8], 2.87% in assay [9] and 0.61% in assay [10].
